Test results taken from PubChem BioAssay (Tox21).
Records with an inconclusive call do not appear. Calls of active or inactive are those of the source. Unless noted, calls come from the whole dose curve; as a rule, active = well fitted curve in the direction sought with a large enough effect in the repeat runs; inconclusive = weak or mixed curves; inactive = no such curve, though single readings can be large; an effect the other way counts as inactive or inconclusive.

Columns and labels:
[1] = qHTS assay to identify small molecule agonists of the vitamin D receptor (VDR) signaling pathway - cell viability counter screen (AID 743224); note: series mostly up to about 63 µM; % is set by controls: 0 for no effect and ±100 for the full control effect; nearly all actives have a fitted effect of over 50% in size
Outline: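 VDR-bla cell line, quantitative HTS format; 16 h compound incubation (37C, 5% CO2); ATP-based CellTiter-Glo luminescence measured in the reporter assay wells.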

[2] = qHTS assay to identify small molecule antagonists of the vitamin D receptor (VDR) signaling pathway - cell viability counter screen (AID 743225); note: % is set by controls: 0 for no effect and ±100 for the full control effect; nearly all actives have a fitted effect of over 50% in size
Outline: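 VDR-UAS-bla HEK 293T cells were plated and incubated 4 h at 37C, then dosed with compound plus 3 nM (final) 1-alpha,25-dihydroxyvitamin D3 for 16 h. After the 2 h beta-lactamase read, viability in the same wells was read as CellTiter-Glo luminescence after 30 min at room temperature.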

[3] = qHTS assay to identify small molecule agonists of the NFkB signaling pathway (AID 1159509; active = well fitted curve in the direction sought with a large enough effect in the signal ratio in the repeat runs, not every such curve was filed as active; the % refers to the signal ratio; note: series mostly up to about 61 µM; % is set by controls: 0 for no effect and ±100 for the full control effect)
Outline: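 ME-180 NFkB-bla, 2,000 cells/well, overnight plating; cpd pinned in DMSO, 5 h 37 C; B/G FRET substrate 1.5 h RT; ex 405, em 460/530 nm.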

[4] = qHTS assay to identify small molecule agonists of the NFkB signaling pathway - cell viability counter screen (AID 1159515; calls by dose curve; note: series mostly up to about 61 µM; % is set by controls: 0 for no effect and ±100 for the full control effect; nearly all actives have a fitted effect of over 55% in size)
Outline: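 Viability in NFkB-bla ME-180 cells was measured by CellTiter-Glo luminescence, 30 min room temperature, in wells already treated 5 hr with compounds and read for reporter FRET.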

[5] = qHTS assay to identify small molecule agonists of the endoplasmic reticulum stress response signaling pathway (AID 1159516; active = well fitted activation curve with a large enough effect in the signal ratio in the repeat runs, not every such curve was filed as active; the % refers to the signal ratio; note: % is set by controls: 0 for no effect and ±100 for the full control effect)
Outline: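 ER stress element reporter (bla) in HeLa. 1,500 cells/well, overnight attachment; 5 hr compound; 2 hr RT substrate; dual-emission fluorescence.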

[6] = qHTS assay to identify small molecule agonists of the endoplasmic reticulum stress response signaling pathway - cell viability counter screen (AID 1159517; calls by dose curve;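 note: HeLa cells carrying an ER stress response element beta-lactamase reporter; series mostly up to about 61 µM; % is set by controls: 0 for no effect and ±100 for the full control effect; nearly all actives have a fitted effect of over 50% in size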)
Outline: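 CellTiter-Glo was added to wells already read for beta-lactamase FRET, and luminescence was recorded 30 min later. Cells: ESRE-bla HeLa, 1,500 per well, compound exposure 5 hr at 37 C.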

[7] = qHTS assay to identify small molecule antagonists of the retinoid-related orphan receptor gamma (ROR-gamma) signaling pathway - cell viability counter screen (AID 1159520); note: % is set by controls: 0 for no effect and ±100 for the full control effect; nearly all actives have a fitted effect of over 50% in size
Outline: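 Tet-on ROR gamma CHO cells (1,000/well) were plated 4 hr, given compounds in DMSO for 2 hr at 37 C, then induced with 1 uM final doxycycline for 16 hr. Viability was read as ATP by CellTiter-Glo luminescence after 30 min.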

[8] = biological target: Nuclear receptor ROR-gamma (Homo sapiens) (UniProt P51449); assay: qHTS assay to identify small molecule antagonists of the retinoid-related orphan receptor gamma (ROR-gamma) signaling pathway (AID 1159521)
Outline: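 Tet-on ROR-gamma CHO cells with ROR response element-luciferase reporter; compounds added 2 hr before 1 uM doxycycline induction, then 16 hr at 37 C. Antagonism scored as decreased ONE-Glo luminescence.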

[9] = qHTS assay to identify small molecule agonists of the AP-1 signaling pathway - cell viability counter screen (AID 1159525; calls by dose curve; note: nearly all actives have a fitted effect of over 55% in size)
Outline: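 ME-180 AP-1-bla, 2500 cells/well, Opti-MEM + 0.5% dialyzed FBS; overnight 37 °C; cpd 15-pt titration, 5 h 37 °C; CellTiter-Glo 30 min RT; luminescence read; normalised to TOAB and DMSO controls.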

[10] = qHTS assay to identify small molecule agonists of the AP-1 signaling pathway (AID 1159526; calls by dose curve; note: % is set by controls: 0 for no effect and ±100 for the full control effect)
[11] = biological target: Retinoic acid receptor RXR-alpha (Homo sapiens) (UniProt P19793); assay: qHTS assay to identify small molecule agonists of the RXR signaling pathway (AID 1159527; calls by dose curve; note: % is set by controls: 0 for no effect and ±100 for the full control effect; nearly all actives have a fitted effect of over 35% in size)
Outline: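 GeneBLAzer RXR-alpha-UAS-bla HEK 293T cells in 2% charcoal-stripped FBS medium were exposed to compounds for 16 hr at 37 C in agonist mode. Beta-lactamase reporter read as 460/530 nm FRET ratio after 2 hr substrate loading.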

[12] = qHTS assay to identify small molecule agonists of the RXR signaling pathway - cell viability counter screen (AID 1159529)
Outline: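 RXR-alpha-UAS-bla HEK 293T cells in medium with 2% charcoal-stripped FBS were pre-incubated 5 hr, then compound-treated 16 hr at 37 C. Viability was read by CellTiter-Glo luminescence in the same wells as the beta-lactamase assay, with tetraoctyl ammonium bromide as positive control.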

[13] = qHTS assay to identify small molecule antagonists of the retinoid acid receptor (RAR) signaling pathway - cell viability counter screen (AID 1159551); note: % is set by controls: 0 for no effect and ±100 for the full control effect; nearly all actives have a fitted effect of over 35% in size
Outline: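 Following overnight attachment, C3RL4 reporter cells received DMSO-dissolved compounds and then retinol (1 uM final). Six hours later at 37 C, ATP content was measured by CellTiter-Glo luminescence.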

[14] = qHTS assay to identify small molecule antagonists of the retinoic acid receptor (RAR) signaling pathway (AID 1159552)
Outline: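 Retinol signaling pathway inhibitors screened in C3RL4 RARE-luciferase reporter cells seeded overnight at 37 C, then compounds added with 1 uM (final) retinol as pathway substrate. After 6 hr at 37 C, luciferase luminescence read after 30 min at room temperature.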

[15] = qHTS assay to identify small molecule agonists of the retinoic acid receptor (RAR) signaling pathway (AID 1159553); note: % is set by controls: 0 for no effect and ±100 for the full control effect
Outline: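 Cell line C3RL4, RARE luciferase reporter. Treatment: compounds in DMSO, 6 hr, 37 C, 5% CO2, after overnight plating. Detection: luminescence, 30 min RT after reagent.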

Retinoic acid receptor RXR-alpha (Homo sapiens), sequence (P19793 whole entry, looked up): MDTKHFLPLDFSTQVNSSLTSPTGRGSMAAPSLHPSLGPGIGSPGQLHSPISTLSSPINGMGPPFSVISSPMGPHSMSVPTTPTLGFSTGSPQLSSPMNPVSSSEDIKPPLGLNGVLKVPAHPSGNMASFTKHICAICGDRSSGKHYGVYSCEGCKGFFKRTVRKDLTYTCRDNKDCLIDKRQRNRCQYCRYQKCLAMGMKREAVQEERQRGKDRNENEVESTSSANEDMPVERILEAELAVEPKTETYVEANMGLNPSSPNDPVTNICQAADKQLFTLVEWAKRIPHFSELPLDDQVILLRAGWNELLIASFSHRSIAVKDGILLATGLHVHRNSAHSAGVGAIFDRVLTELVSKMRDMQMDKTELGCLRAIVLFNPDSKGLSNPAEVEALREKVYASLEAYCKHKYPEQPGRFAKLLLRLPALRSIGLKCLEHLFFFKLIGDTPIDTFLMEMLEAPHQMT

CCCCCOC(=O)CCCCC
inactive: Potency [1] | Potency [2] | outcome [3] | outcome [4] | outcome [5] | outcome [6] | outcome [7] | Potency [8] | Potency [9] | outcome [10] | Potency [11] | Potency [12] | outcome [13] | Potency [14] | Potency [15]

CCc1cccc2c(CCO)c[nH]c12
inactive: Potency [1] | Potency [2] | outcome [3] | outcome [4] | outcome [5] | outcome [6] | outcome [7] | Potency [8] | Potency [9] | outcome [10] | Potency [11] | Potency [12] | outcome [13] | Potency [14] | Potency [15]

CCCCCCOC(=O)CCCCC(=O)OCCCCCC
inactive: Potency [1] | Potency [2] | outcome [3] | outcome [4] | outcome [5] | outcome [6] | outcome [7] | Potency [8] | Potency [9] | outcome [10] | Potency [11] | Potency [12] | outcome [13] | Potency [14] | Potency [15]

COC(=O)c1cc(C(=O)OC)cc(S(=O)(=O)O)c1
inactive: Potency [1] | Potency [2] | outcome [3] | outcome [4] | outcome [5] | outcome [6] | outcome [7] | Potency [8] | Potency [9] | outcome [10] | Potency [11] | Potency [12] | outcome [13] | Potency [14] | Potency [15]

C[C@@H]1CCN(C(=O)[C@H](CCCN=C(N)N)NS(=O)(=O)c2cccc3c2NC[C@H](C)C3)[C@@H](C(=O)O)C1
inactive: Potency [1] | Potency [2] | outcome [3] | outcome [4] | outcome [5] | outcome [6] | outcome [7] | Potency [8] | Potency [9] | outcome [10] | Potency [11] | Potency [12] | outcome [13] | Potency [14] | Potency [15]

CCC(C)S (stereo not given)
inactive: activity change, negative = cytotoxicity [1] 8.62% [at 2.7 µM] | viability change, negative = cytotoxic [2] 1.2% [at 3.11 µM] | activation [3] 0.0323% [at 3.11 µM] | activity, negative = cytotoxic [4] 6.58% [at 3.12 µM] | activation [5] 2.07% [at 3.11 µM] | activity change, negative = cytotoxicity [6] 12.1% [at 3.11 µM] | activity, negative = cytotoxicity [7] -0.272% [at 3.27 µM] | activity change, negative = inhibition [8] 4.64% [at 3.27 µM] | viability change, negative = cytotoxic [9] 5.51% [at 2.72 µM] | activation [10] -2.17% [at 2.72 µM] | activation [11] 0.574% [at 2.71 µM] | activity change, negative = cytotoxicity [12] 0.658% [at 2.72 µM] | activity change, negative = cytotoxicity [13] 1.76% [at 3.27 µM] | activity, negative = inhibition [14] -4.13% [at 3.27 µM] | activation [15] 1.68% [at 3.75 µM]

COc1ccc2c(c1)CCCC2=O
inactive: Potency [1] | Potency [2] | outcome [3] | outcome [4] | outcome [5] | outcome [6] | outcome [7] | Potency [8] | Potency [9] | outcome [10] | Potency [11] | Potency [12] | outcome [13] | Potency [14] | Potency [15]

CCOC(=O)c1ccc(C)cc1
inactive: Potency [1] | Potency [2] | outcome [3] | outcome [4] | outcome [5] | outcome [6] | outcome [7] | Potency [8] | Potency [9] | outcome [10] | Potency [11] | Potency [12] | outcome [13] | Potency [14] | Potency [15]

N[C@H]1CN(c2c(F)cc3c(=O)c(C(=O)O)cn(C4C[C@H]4F)c3c2Cl)CC12CC2 (stereo not given in full)
inactive: Potency [1] | Potency [2] | outcome [3] | outcome [4] | outcome [5] | outcome [6] | outcome [7] | Potency [8] | Potency [9] | outcome [10] | Potency [11] | Potency [12] | outcome [13] | Potency [14] | Potency [15]

CC(C)NCCCC1(C(N)=O)c2ccccc2-c2ccccc21
inactive: Potency [1] | Potency [2] | outcome [3] | outcome [4] | outcome [5] | outcome [6] | outcome [7] | Potency [8] | Potency [9] | outcome [10] | Potency [11] | Potency [12] | outcome [13] | Potency [14] | Potency [15]

CC(=O)CC(C)C
inactive: Potency [1] | Potency [2] | outcome [3] | outcome [4] | outcome [5] | outcome [6] | outcome [7] | Potency [8] | Potency [9] | outcome [10] | Potency [11] | Potency [12] | outcome [13] | Potency [14] | Potency [15]

OC[C@]1(O)OC[C@@H](O)[C@H](O)[C@@H]1O
inactive: Potency [1] | Potency [2] | outcome [3] | outcome [4] | outcome [5] | outcome [6] | outcome [7] | Potency [8] | Potency [9] | outcome [10] | Potency [11] | Potency [12] | outcome [13] | Potency [14] | Potency [15]

OC1CCCCC1c1ccccc1 (stereo not given)
inactive: Potency [1] | Potency [2] | outcome [3] | outcome [4] | outcome [5] | outcome [6] | outcome [7] | Potency [8] | Potency [9] | outcome [10] | Potency [11] | Potency [12] | outcome [13] | Potency [14] | Potency [15]

O=C(CCCN1CCN(c2ccccn2)CC1)c1ccc(F)cc1
inactive: Potency [1] | Potency [2] | outcome [3] | outcome [4] | outcome [5] | outcome [6] | outcome [7] | Potency [8] | Potency [9] | outcome [10] | Potency [11] | Potency [12] | outcome [13] | Potency [14] | Potency [15]

O=Cc1cccc([N+](=O)[O-])c1
inactive: Potency [1] | Potency [2] | outcome [3] | outcome [4] | outcome [5] | outcome [6] | outcome [7] | Potency [8] | Potency [9] | outcome [10] | Potency [11] | Potency [12] | outcome [13] | Potency [14] | Potency [15]

CC(C)(O)C#CC(C)(C)O
inactive: Potency [1] | Potency [2] | outcome [3] | outcome [4] | outcome [5] | outcome [6] | outcome [7] | Potency [8] | Potency [9] | outcome [10] | Potency [11] | Potency [12] | outcome [13] | Potency [14] | Potency [15]
